# PubChem BioAssay (NCI)
# The panel holds about 83,000 compounds, 20% with a hit somewhere; the sample as a whole holds those more often.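 Single-concentration screen, 48 h exposure, 96-well plates. Endpoint: percent growth. Below 10 = active.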 Unmarked numbers belong to inactive results. The source made the active and inactive calls.
# Experiments:
# Test in all cases: NCI-60 one-dose screen, 48 h (100 = growth as untreated, 0 = no growth, -100 = all killed)
# Details in all cases: 10 µM unless noted
# SK-MEL-2 melanoma = tested on: SK-MEL-2 melanoma
# EKVX NSCLC = tested on: EKVX NSCLC
# SN12C renal = tested on: SN12C renal
# UO-31 renal = tested on: UO-31 renal
# TK-10 renal = tested on: TK-10 renal
# ACHN renal = tested on: ACHN renal
# CAKI-1 renal = tested on: CAKI-1 renal
# A498 renal = tested on: A498 renal
# RPMI-8226 leukemia = tested on: RPMI-8226 leukemia
# OVCAR-8 ovarian = tested on: OVCAR-8 ovarian
# OVCAR-5 ovarian = tested on: OVCAR-5 ovarian
# OVCAR-4 ovarian = tested on: OVCAR-4 ovarian
# SK-OV-3 ovarian = tested on: SK-OV-3 ovarian
# IGROV1 ovarian = tested on: IGROV1 ovarian
# OVCAR-3 ovarian = tested on: OVCAR-3 ovarian
# HS 578T breast = tested on: HS 578T breast
# NCI/ADR-RES ovarian = tested on: NCI/ADR-RES ovarian
# MOLT-4 leukemia = tested on: MOLT-4 leukemia
# SR leukemia = tested on: SR leukemia
# CCRF-CEM leukemia = tested on: CCRF-CEM leukemia
Structure (SMILES),growth (SK-MEL-2 melanoma),growth (EKVX NSCLC),growth (SN12C renal),growth (UO-31 renal),growth (TK-10 renal),growth (ACHN renal),growth (CAKI-1 renal),growth (A498 renal),growth (RPMI-8226 leukemia),growth (OVCAR-8 ovarian),growth (OVCAR-5 ovarian),growth (OVCAR-4 ovarian),growth (SK-OV-3 ovarian),growth (IGROV1 ovarian),growth (OVCAR-3 ovarian),growth (HS 578T breast),growth (NCI/ADR-RES ovarian),growth (MOLT-4 leukemia),growth (SR leukemia),growth (CCRF-CEM leukemia)
COC(=O)c1ccc2c(c1)[n+](=O)c(C(C)=O)c(C(F)(F)F)n2[O-],-31.9% (active),-46.3% (active),-34% (active),-82% (active),25.9%,-99.3% (active),-78.5% (active),6.79% (active),-48% (active),9.07% (active),-12.9% (active),-42% (active),-31.4% (active),-78.3% (active),-92.8% (active),-19.4% (active),-40.7% (active),–,–,–
Fc1ccc(-c2cn3c(nc4ccccc43)c(-c3ccccc3)n2)cc1,109%,108%,89.2%,80.4%,113%,92.7%,84.9%,111%,111%,73.7%,111%,67.1%,105%,81.8%,111%,76.7%,89.3%,92.4%,91.5%,–
COc1ccc(C(C)=O)c(OC)c1,94.6%,114%,106%,97.4%,99.5%,110%,99.7%,–,100%,109%,90.2%,103%,105%,127%,117%,113%,–,102%,119%,103%
CCN1Cc2nc3sc(C)c(C)c3c(=O)n2C=C1C,91.9%,59.8%,57.1%,34.4%,87.5%,65.3%,61.6%,108%,–,38.1%,85.9%,42.3%,115%,30.1%,–,43.2%,30.9%,-3.45% (active),-9.23% (active),–
CC(=O)Nc1ccc(-n2cnc3cc(-c4ccc(OCCN5CCCCC5)cc4)ccc32)cc1,119%,97.9%,67.1%,56.3%,146%,76.8%,84.2%,–,54%,87.1%,104%,82.6%,139%,97.4%,98.4%,95.3%,–,73.1%,-9.89% (active),54.8%
CCOc1ccc(/C=N/Nc2cc(C)nc3ccc(Br)cc23)cc1,117%,83.5%,82.6%,73.4%,112%,96.3%,95.2%,–,71.4%,90.6%,89.2%,91.8%,90.8%,96.2%,105%,101%,–,76.2%,2.09% (active),38.9%
O=C1C=CC(=O)N1c1cccc(Cl)c1,116%,108%,126%,104%,68.2%,98.4%,79.4%,94.6%,–,107%,111%,–,108%,117%,–,113%,98.3%,–,–,55.4%
COc1cc(-c2cc(-c3ccc(N(C)C)cc3)nc(N3CCOCC3)c2C#N)cc(OC)c1OC,34.5%,51.2%,53.4%,54.8%,38.4%,46.1%,29.8%,75.5%,–,22.4%,37.9%,64.5%,55.9%,42.2%,87.9%,77.9%,4.22% (active),–,–,30.3%
Cc1cc(C)c(S(=O)(=O)Oc2ccccc2[N+](=O)[O-])c(C)c1,7.67% (active),48.2%,35.6%,22.8%,33.9%,37.4%,24%,–,24.2%,29.8%,43.4%,42.9%,41.2%,30.2%,-24.1% (active),-16.4% (active),–,34.6%,15.7%,20.6%
N/C(=N\C(N)=N\c1nc2ccccc2s1)c1cnccn1,3% (active),48%,36.7%,-12.9% (active),37.9%,26.2%,15.5%,–,13.3%,28.1%,60.1%,14.9%,12.9%,-1.19% (active),3.95% (active),49%,–,8.63% (active),0% (active),14.6%
COc1ccc2[nH]c(O)c(/C=c3/cc4c(c(-c5ccc(F)cc5)n3)=Nc3ccccc3-4)c2c1,103%,74.1%,88.6%,72.5%,107%,92.2%,87%,70.2%,–,75.5%,119%,–,115%,96.8%,94.7%,78.8%,52.1%,–,6.4% (active),–
Nc1nc(Nc2ccccc2SSc2ccccc2Nc2nc(N)nc(-c3ccc(C(F)(F)F)cc3)n2)nc(-c2ccc(C(F)(F)F)cc2)n1,93.7%,44.6%,57.6%,-84.6% (active),95.4%,19.9%,-20.3% (active),–,43.6%,56%,104%,82%,104%,69.7%,80.5%,78.7%,–,56.2%,-5.23% (active),53.6%
Oc1ccc(C2c3ccccc3Oc3ccccc32)c2cccnc12,27.4%,20.4%,22.9%,4.44% (active),39.1%,7.81% (active),0.125% (active),36%,28.8%,7.16% (active),44.9%,30.6%,31.4%,20.4%,56.5%,77.6%,7.48% (active),–,–,–
COc1cc(C2C3CC4CCCC[C@H]4N3[C@@]3(C(=O)Nc4cc(Cl)ccc43)C2C(=O)c2nc3ccccc3[nH]2)cc(OC)c1OC (stereo not given in full),80.5%,48.6%,63.2%,34.8%,68.8%,56.9%,30.6%,–,23.6%,70.7%,73.7%,56.3%,94.3%,62.1%,69.7%,74%,–,14%,38.3%,42.2%
COc1cc2cc(Oc3cccc(NC(=O)Nc4cc(C(F)(F)F)cc(C(F)(F)F)c4)c3)c(C)nc2cc1OC,-30.4% (active),2.88% (active),7.69% (active),11.6%,13.2%,5.82% (active),6.4% (active),-11.5% (active),–,14.2%,14.6%,27.9%,-1.05% (active),19.8%,1.71% (active),-10.7% (active),7.03% (active),–,–,0.186% (active)
Cc1cccc(C)c1N=c1oc2ccc(Cl)cc2nc1-c1ccccc1O,85.7%,78.8%,86.9%,76.8%,101%,90.7%,90.4%,95.3%,82.9%,91.4%,81.3%,–,92.8%,88.3%,102%,84.3%,86.4%,–,51.9%,–
COc1ccc(C(=O)Cn2c(C(=O)c3ccccc3)nc3ccccc32)cc1,64.2%,71.2%,43%,32.7%,59.6%,46.1%,24%,46.8%,-6.46% (active),49.3%,62%,40.4%,73%,10.1%,5.28% (active),-7.32% (active),-28.3% (active),7.92% (active),13%,–
N#C/C(=C\c1ccc(Cl)cc1)n1nnc2cc(F)c(F)cc21,38.6%,59.3%,8.61% (active),-17.5% (active),16.9%,9.15% (active),18%,–,-34.1% (active),13.3%,22.2%,17.6%,88.7%,6.69% (active),-0.889% (active),13.6%,–,1.3% (active),5.64% (active),-8.83% (active)
